# Assay outcomes: PubChem BioAssay, Sanford-Burnham Center for Chemical Genomics
# A selection: hits, their analogues and other compounds. The true share with any hit is near 6.3%.
# tim23-1 inh: growth inhibitors of tim23-1 mutant yeast, primary screen, luminescence, uHTS | S. cerevisiae tim23-1 growth, BacTiter-Glo luminescence, 24 h | inhibition, % at 20 µM | 1.3% of 330,000 active;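 active = growth inhibition of the mutant yeast at or above 50%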;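 note: temperature-sensitive mutant grown at 25 °C; plate controls were DMSO-treated mutant yeast for no effect and medium wells lacking yeast for full effect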
# tim10-1 inh: growth inhibitors of tim10-1 mutant yeast, primary screen, luminescence, uHTS | S. cerevisiae tim10-1 ts strain growth, BacTiter-Glo, 24 h | inhibition, % at 20 µM | 2.2% of 330,000 active;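 active = inhibition of at least 40%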;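 note: mutant grown at 25 °C; 0% = DMSO wells with yeast and 100% = wells holding no yeast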
# MPTP inh: mitochondrial permeability transition pore inhibitors, primary screen, biochemical, isolated mouse mitochondria, absorbance. Ca2+ swelling absorbance, 30 min. inhibition, % at 10 µM. 1.4% of 360,000 active. AID 602449, 2012;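 active = inhibition of 50% or more, scaled per plate between neutral and stimulator controls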;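 note: 0% = DMSO wells given calcium and 100% = 1 mM EGTA wells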
# TIM10 inh: growth inhibitors of isogenic TIM10 control yeast, primary screen, counter-screen for tim10-1 yeast inhibitor project, luminescence, uHTS. S. cerevisiae TIM10 strain growth, BacTiter-Glo luminescence, 24 h. inhibition, % at 10 µM. 1.4% of 330,000 active;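 active = inhibition of 40% or more at the single tested concentration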;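 note: wild-type TIM10 isogenic control strain grown at permissive 25 °C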
# Mdm2 MdmX PPI: inhibitors of human Mdm2-MdmX association, primary screen, cell-based, luminescence, split luciferase, SaOS-2, uHTS | Protein Mdm4 (Homo sapiens) + E3 ubiquitin-protein ligase Mdm2 (Homo sapiens), … | SaOS-2 split-luciferase Mdm2/MdmX complementation | inhibition, % at 8 µM | 3% of 330,000 active;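 active = inhibition of at least 50% at 8 µM in the primary screen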
# Target sequence (O15151 whole entry, looked up): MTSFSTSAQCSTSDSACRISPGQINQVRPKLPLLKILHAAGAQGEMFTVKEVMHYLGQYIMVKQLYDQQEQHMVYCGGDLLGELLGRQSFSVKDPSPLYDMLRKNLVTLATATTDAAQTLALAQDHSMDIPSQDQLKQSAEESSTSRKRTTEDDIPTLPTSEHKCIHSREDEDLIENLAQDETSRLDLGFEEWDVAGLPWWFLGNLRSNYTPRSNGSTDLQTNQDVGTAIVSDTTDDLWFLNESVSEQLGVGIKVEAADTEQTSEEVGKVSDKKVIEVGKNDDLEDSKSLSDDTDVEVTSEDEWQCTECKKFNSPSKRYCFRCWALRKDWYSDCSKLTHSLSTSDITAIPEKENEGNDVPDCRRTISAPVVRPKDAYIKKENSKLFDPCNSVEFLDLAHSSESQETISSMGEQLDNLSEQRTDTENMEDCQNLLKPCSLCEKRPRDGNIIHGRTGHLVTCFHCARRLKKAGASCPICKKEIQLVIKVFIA
# Target sequence (Q00987 whole entry, looked up): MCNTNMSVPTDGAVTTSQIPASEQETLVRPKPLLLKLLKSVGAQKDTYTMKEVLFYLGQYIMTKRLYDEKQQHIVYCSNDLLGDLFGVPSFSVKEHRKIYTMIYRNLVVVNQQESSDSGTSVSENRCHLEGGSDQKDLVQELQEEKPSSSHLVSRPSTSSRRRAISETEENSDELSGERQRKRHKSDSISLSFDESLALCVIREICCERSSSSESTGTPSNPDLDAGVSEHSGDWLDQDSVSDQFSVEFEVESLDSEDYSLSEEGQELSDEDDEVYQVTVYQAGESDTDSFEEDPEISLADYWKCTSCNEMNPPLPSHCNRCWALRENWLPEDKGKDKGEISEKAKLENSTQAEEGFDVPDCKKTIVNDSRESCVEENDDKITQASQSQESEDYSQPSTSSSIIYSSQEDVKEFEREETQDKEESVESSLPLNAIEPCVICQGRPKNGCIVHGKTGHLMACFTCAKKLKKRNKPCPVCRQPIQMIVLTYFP
# Mdm2 MdmX conf: Mdm2-MdmX complex disruptors, retested hits, confirmation, luminescence, single concentration. shares compounds with Mdm2 MdmX PPI. Mdm2-MdmX binding, luminescent assay. inhibition, % at 8 µM. 55% of 10,000 active; in the data active = inhibition above about 40%
# FLuc counter: full-length luciferase signal inhibition, confirmation, counter-screen for Mdm2/MdmX interaction inhibitor project, cell-based, single concentration, SaOS-2 | 77% of 6,200 active | SaOS-2 full-length luciferase counterscreen, luminescence | shares compounds with Mdm2 MdmX PPI | inhibition, % at 8 µM;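 active = mean inhibition at 8 µM reaching about 37%, which flags the compound as non-specific, limit read from the data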;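 note: p53-null SaOS-2 cells with luciferase driven by a doxycycline-inducible promoter; compound on cells about two nights before reading with doxycycline added after day one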
# Active calls of the source: *; . = no result shown.
SMILES,tim23-1 inh,tim10-1 inh,MPTP inh,TIM10 inh,Mdm2 MdmX PPI,Mdm2 MdmX conf,FLuc counter
Cc1ccc2c(CN3CCN(c4ccc(Cl)c(Cl)c4)CC3)cc(=O)oc2c1,.,.,1,.,.,.,.
CCCCC[C@@H](C)N1C[C@H](COCc2ccccc2)Oc2cc(N3CCC[C@H]3CO)ccc2S1(=O)=O,.,.,4,.,.,.,.
Nc1ccc(S(=O)(=O)Nc2nc(-c3ccccc3)cc(-c3ccccc3O)n2)cc1,.,.,1,.,.,.,.
CCC1(CC)Cc2ccccc2-c2nc(NCCO)[nH]c(=O)c21,15,23,1,11,5,.,.
CCOc1ccc(NC(=O)CCCOc2cc(=O)n(C)c3ccccc23)cc1,-18,13,0,-11,52*,20,.
CCCCCc1cc(=O)oc2c(C(CCN3CCCC3)c3ccc(N(C)C)cc3)c(OC)cc(OC)c12 (centres undefined),11,18,-2,9,97*,39,53*
CC(=O)c1cccc(NC(=S)NCCc2ccc(F)cc2)c1,24,4,9,23,5,.,.
N=c1c2c(n(Cc3cccc(Cl)c3)c3c1CCC3)CCCC2,-111,-22,3,-82,58*,42*,64*
CCCNC(=O)C1(C)CCN(C(=O)c2sccc2C)C1 (centres undefined),.,.,-1,.,.,.,.
COc1cc(-c2cc(C(=O)Nc3ccc(S(=O)(=O)NCc4ccco4)cc3)c3ccccc3n2)cc(OC)c1OC,3,1,0,17,63*,77*,50*
Nc1c(Cl)cc(-c2csc(N3CCCC3c3nc4cc(Cl)c(N5CCCCC5)cc4n3CCCO)n2)cc1Cl (centres undefined),-7,-40,0,-4,85*,22,.
COc1ccc(C2c3c(ncn(CCCO)c3=N)Oc3ccc4ccccc4c32)cc1OC (centres undefined),3,3,-4,7,44,.,.
O=C(COc1ccc(F)cc1)Nc1nc(-c2ccccn2)cs1,41,22,0,-6,64*,70*,62*
CCCCC(=O)Nc1ccc(NC(=O)CCCC)nc1,20,12,0,2,6,.,.
COc1ccc(NC(=O)Nc2sc(=S)n(C)c2C)cc1,9,8,6,5,-8,.,.
CCOc1c(Br)cc(C(N)=O)cc1OC,-2,4,0,-4,11,.,.
NNC(=O)c1cn2ccccc2n1,4,2,11,10,21,.,.
C/C(=N\NC(=O)c1ccc(C)cc1C)c1ccc2c(c1)Nc1ccccc1S2,12,5,3,5,24,.,.
Cc1cccc2cc(C#N)c(NCCNC(=O)c3ccccc3)nc12,.,.,-1,.,.,.,.
O=C(c1cccs1)N1C[C@@H](n2cc(-c3ccc(F)cc3)nn2)[C@H](O)C[C@@H]1c1ccccc1,.,.,1,.,.,.,.
Cc1ccccc1Cn1cc(NC(=O)c2cc(-c3cccs3)on2)cn1,3,5,0,9,58*,13,.
CCOC(=O)C1(C)CCCN(C(=O)c2ccc3c(c2)CCO3)C1 (centres undefined),.,.,0,.,.,.,.
Cc1ccc(N2CC(C(=O)N(C)CC(=O)Nc3ccc(Cl)c(C(F)(F)F)c3)CC2=O)cc1 (centres undefined),18,20,0,4,59*,44*,66*
COc1cc(N=c2c([N+](=O)[O-])nn(-c3ccc4c(c3)OCCO4)n2O)cc(OC)c1,8,6,0,6,59*,28,.
Nc1ncnc2c1ncn2[C@@H]1O[C@H](C(=O)NCCCN2CCCC2=O)[C@@H](O)[C@H]1O,.,.,-1,.,.,.,.
SMILES,tim23-1 inh,tim10-1 inh,MPTP inh,TIM10 inh,Mdm2 MdmX PPI,Mdm2 MdmX conf,FLuc counter
Cc1cccc(CNC(=O)c2sc(=O)n(Cc3c(C)cccc3C)c2C)c1,.,.,0,.,.,.,.
CC1=C(C(=O)N2CCCCCC2)CC(CC(=O)NCCN2CCOCC2)C(=O)N1Cc1ccccc1 (centres undefined),.,.,-1,.,.,.,.
CC(C)C[C@H]1CNC(=O)C(=O)N1C[C@H]1CCCN1C[C@H](CC(C)C)N1C[C@H](CC(C)C)N(CCc2ccccc2)C(=O)C1=O,.,.,-2,.,.,.,.
C=CCn1cc(CN2CCC(C(=O)Nc3cccc(-c4cccc(Cl)c4)c3)CC2)c(C)n1,-7,3,16,9,81*,13,.
COCCn1c(SCC(=O)Nc2cc(C)on2)nc2cc(Cl)ccc2c1=O,9,7,2,-5,64*,6,.
COC(=O)c1ccccc1NC(=O)C1CCCC1,8,27,-1,5,-23,.,.
COc1ccccc1-c1cc(C(=O)N/N=C/c2cccs2)c2ccccc2n1,37,29,0,25,66*,35,.
COc1ccc(Nc2nc(C)cc(-c3cc(-c4ccccc4)on3)n2)cc1,-19,1,2,-13,68*,50*,83*
COc1ccc(/C=C2\SC(=S)N(CCCC(=O)Nc3ccccn3)C2=O)cc1OC,-17,2,0,-79,63*,52*,76*
Fc1ccc(C2c3[nH]c4ccccc4c3CCN2Cc2cccn2-c2ncccn2)cc1 (centres undefined),17,16,3,23,78*,62*,61*
CCN(CC)CCCNC(=O)c1sc2ncn(CC(=O)Nc3ccc(C)c(Cl)c3)c(=O)c2c1C,15,-2,-2,-2,53*,21,.
O=C(Nc1cccc(Cl)c1Cl)C1CCCC1,9,14,0,-9,26,.,.
Oc1c(C(Nc2ccccn2)c2ccccn2)ccc2cccnc12 (centres undefined),37,32,0,22,53*,71*,45*
C/C(=N\NC(=O)COc1ccccc1-c1ccccc1)c1ccccn1,18,35,-1,16,86*,72*,51*
O=C(CCS(=O)(=O)c1ccccc1)Nc1nc(-c2ccc(F)cc2)cs1,-6,-8,14,-8,60*,43*,53*
CCOc1ccc(Nc2cc(C)c3ccccc3n2)cc1,20,27,1,9,-42,.,.
COc1ccc(CCNC(=O)c2ccc3c(c2)N(Cc2ccccc2)CCS3)cc1OC,11,-5,-2,7,60*,16,.
